Compound activity as filed in PubChem BioAssay.
697 NFkB inh: inhibitors of PMA/ionomycin-induced NF-kB reporter, 697 cells, primary screen, B-cell NF-kB inhibitor project, cell-based, luminescence, uHTS | AID 435022, 2010 | 697 B-cell NF-kB luciferase reporter, 16 h | inhibition, % at 4 µM | actives 0.33% (n = 330,000); in the data active means inhibition above about 35%
Gli-Sufu block: Gli-Sufu pathway antagonists, primary screen, luciferase luminescence, Sufu-KO-LIGHT cells, uHTS | Sufu-KO-LIGHT fibroblasts, Gli luciferase reporter luminescence | actives 0.74% (n = 340,000) | inhibition, % at 5 µM;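 active means inhibition above about 55%, limit read from the data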;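 further: 0% = DMSO-treated cells and 100% = wells with medium but no cells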
Jurkat NFkB inh: inhibitors of induced NF-kB luciferase reporter, primary screen, TCR NF-kB activation inhibitor project, cell-based, luminescence, uHTS. inhibition, % at 4 µM. Jurkat, PMA/ionomycin-induced NF-kB luciferase reporter. actives 0.53% (n = 330,000). AID 435003, 2010; in the data active means inhibition above about 50%
esBAF inh: Bmi1 luciferase reporter increase in mESCs, primary screen, esBAF inhibitor project, mouse ES cells, Bmi1 luciferase knock-in, single point. 24 h; 100% = twice the neutral-well signal. reporter increase, % at 12.5 µM. AID 602393, 2012. actives 2% (n = 350,000); in the data active means activation above about 40%; inconclusive means no clear call, values can overlap the other calls;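 further: 0% = median of the plate's neutral control wells and 100% = double that signal; a rise in the Bmi1 reporter signal indicates esBAF inhibition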
SMARCA2 act: SMARCA2 (BRM) function activators, primary screen, cell-based, luminescence, high throughput. MG213 cells, MMTV-luciferase reporter, dexamethasone, overnight. activation, % at 9.1 µM. actives 1% (n = 370,000). AID 652017, 2013; in the data active means activation above about 7.8%;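 further: 0% = vehicle wells and 100% = reference activator wells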
Active calls of the source: *. Compounds with a hit are over-represented: about 3.3% of the library has one in this group of screens.

Screening COC(=O)c1ccc(COC(=O)c2ccc(SC)cc2OC)cc1 returned 697 NFkB inh -55, Gli-Sufu block -29, Jurkat NFkB inh -31, esBAF inh 63* and SMARCA2 act 3.
Screening COc1cc(C(=O)Nc2ccc3c(c2)OCCO3)ccc1OC(C)C returned 697 NFkB inh -20, Gli-Sufu block -56, Jurkat NFkB inh -48, esBAF inh inconclusive and SMARCA2 act 6.
Screening O=C(NCc1cccc2ccccc12)c1cccs1 returned 697 NFkB inh 8, Gli-Sufu block -29, Jurkat NFkB inh -2, esBAF inh 55* and SMARCA2 act 4.
`COc1cc(/C=C/C(=O)NC(=O)c2ccccc2O)ccc1OC(C)=O` gave 697 NFkB inh 3, Gli-Sufu block -32, Jurkat NFkB inh -22, esBAF inh 54* and SMARCA2 act 5.
`CC1CCN(Cc2c(C(=O)N/N=C/c3cc(Br)ccc3O)nnn2-c2nonc2N)CC1` gave 697 NFkB inh -29, Gli-Sufu block 86*, Jurkat NFkB inh 37, esBAF inh -70 and SMARCA2 act -1.
COCCNC(=O)c1ccc2c3n(nc2c1)-c1ccc(C)cc1CO3 was read as 697 NFkB inh -217, Gli-Sufu block -74, Jurkat NFkB inh -53, esBAF inh 80* and SMARCA2 act 5.
C[C@@H]1CN([C@@H](C)CO)C(=O)c2cccc(NC(=O)Nc3cccc4ccccc34)c2O[C@H]1CN(C)CC1CC1 was read as esBAF inh 0.
CN(C)c1ccc(NC(=O)c2ccc(COc3cccc(Cl)c3)o2)cc1 was read as 697 NFkB inh -2, Gli-Sufu block -25, Jurkat NFkB inh -24, esBAF inh 74* and SMARCA2 act 4.
Screening O=C(Nc1cccc(F)c1)Nc1ccc2c(c1)OCO2 returned 697 NFkB inh -107, Gli-Sufu block -83, Jurkat NFkB inh -89, esBAF inh 50* and SMARCA2 act 2.
Screening COc1ccccc1-c1cc(C(=O)NC2CCCC2)no1 returned 697 NFkB inh -3, Gli-Sufu block 1, Jurkat NFkB inh -36, esBAF inh 46* and SMARCA2 act 2.
Screening NC(=O)c1ccc(OCc2ccccc2)nc1 returned Gli-Sufu block -43, esBAF inh 60* and SMARCA2 act 4.
CCC(=O)Nc1nc2c(OC)ccc(OC)c2s1 was read as 697 NFkB inh -4, Gli-Sufu block 1, Jurkat NFkB inh 5, esBAF inh -4 and SMARCA2 act -1.
C[C@H](CO)N1C[C@H](C)[C@H](CN(C)C(=O)Nc2ccc(F)cc2)Oc2ccc(NC(=O)CCC(F)(F)F)cc2C1=O was read as esBAF inh -1.
Screening CC=Cc1ccc2n(c1=O)C[C@@H]1[C@@H](CO)[C@H](C(=O)NCC)N(CCC(F)(F)F)[C@H]21 (mixture of isomers) returned esBAF inh 1.
Nc1ccc(Cc2nc3c(ccc4ccccc43)[nH]2)cc1 was read as 697 NFkB inh -53, Gli-Sufu block -33, Jurkat NFkB inh -47, esBAF inh 87* and SMARCA2 act 1.
O=C(N[C@H]1/C=C\[C@@H](O)CCCC1)OCc1ccccc1 was read as 697 NFkB inh -98, Gli-Sufu block -91, esBAF inh 70* and SMARCA2 act 7.
For Cc1cc(C(=O)Nc2cccc3c2O[C@H](CN(C)C(=O)Nc2ccc(F)cc2)[C@@H](C)CN([C@@H](C)CO)C3=O)n(C)n1 the results were esBAF inh 1.
Screening O=C(COc1ccc(Cl)cc1Br)Nc1ccncc1 returned 697 NFkB inh -3, Gli-Sufu block -13, Jurkat NFkB inh -41, esBAF inh 79* and SMARCA2 act -1.
Screening CCCNC(=O)C[C@H]1C[C@H]2c3cc(NC(=O)C4CCC4)ccc3O[C@H]2[C@@H](CO)O1 returned esBAF inh -5.
Screening C[C@H](CO)N1C[C@H](C)[C@@H](CN(C)Cc2ccc3c(c2)OCO3)Oc2c(NS(=O)(=O)c3ccc(F)cc3)cccc2C1=O returned esBAF inh -5.
`O=C(Nc1ccccc1F)NC1CCCCCCC1` gave 697 NFkB inh -44, Gli-Sufu block -62, Jurkat NFkB inh -66, esBAF inh 54* and SMARCA2 act 6.
`COc1ccc(C#Cc2ccc3c(c2)[C@@H]2[C@@H](CCN2C(C)=O)[C@H](CO)N3C)cc1` gave esBAF inh 1.
`O=C(C1CC1)N1CCN(c2nc3ccccc3s2)CC1` gave 697 NFkB inh -79, Gli-Sufu block -51, Jurkat NFkB inh -75, esBAF inh 46* and SMARCA2 act 1.
COc1ccc(C#Cc2ccc([C@H]3[C@@H](CO)N4CCCCN(S(=O)(=O)c5cn(C)cn5)C[C@@H]34)cc2)cc1 was read as esBAF inh 25.
Screening CN(CC(=O)Nc1cccc(F)c1)C(=O)CCCNC(=O)c1ccc(Cl)cc1 returned 697 NFkB inh -7, Gli-Sufu block -42, Jurkat NFkB inh -24, esBAF inh 54* and SMARCA2 act 1.
CNc1ccccc1C(C)(C)c1cc(-c2cccc([N+](=O)[O-])c2)no1 was read as 697 NFkB inh -98, Gli-Sufu block 5, Jurkat NFkB inh 14, esBAF inh -2 and SMARCA2 act -7.
`Cc1sc2ncnc(N3CCC(C(=O)NNC(=O)COc4ccc(Cl)cc4)CC3)c2c1C` gave Gli-Sufu block -15, esBAF inh 9 and SMARCA2 act -3.
For C[C@H](CO)N1C[C@H](C)[C@H](CN(C)C(=O)Nc2ccc(C(F)(F)F)cc2)Oc2c(NC(=O)Nc3ccc(F)cc3)cccc2C1=O the results were esBAF inh -1.
C[C@@H]1CN([C@@H](C)CO)S(=O)(=O)c2ccc(C#CCN(C)C)cc2O[C@@H]1CN(C)Cc1ccncc1 was read as esBAF inh 1.
For Cn1c(=O)c2c(nc(NCc3ccc4c(c3)OCO4)n2Cc2ccccc2F)n(C)c1=O the results were 697 NFkB inh -8, Gli-Sufu block 42, Jurkat NFkB inh 22, esBAF inh -33 and SMARCA2 act 0.
Screening COc1ccc(Oc2nccc(-c3ccccc3)c2C#N)cc1 returned 697 NFkB inh -145, Gli-Sufu block 9, Jurkat NFkB inh -83, esBAF inh 55* and SMARCA2 act 1.
For COc1cccc(S(=O)(=O)Nc2ccc3c(c2)[C@H]2C[C@@H](CC(=O)NCc4cccc(F)c4)O[C@H](CO)[C@H]2O3)c1 the results were esBAF inh 2.
